Bioassay records (PubChem)
Sampled rows, rich in hits. Any-hit rate of the full collection: about 2.3%.
M1 ag parental = counter-screen for M1 agonists: effect in parental CHO-K1 cells; hit rate 0.48% among 360,000; activation, % at 3 µM; Fluo-8 calcium fluorescence; scaled to maximal ATP response, vehicle zero; AID 602248; in the data active means activation above about 15%;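 further: untransfected CHO-K1 host cells lacking M1 receptor as counterscreen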
M1 PAM parental = M1 PAM counterscreen hit in parental CHO-K1 cells; hit rate 0.02% among 360,000; AID 602247; ATP EC20, Fluo-8 calcium fluorescence; 0% at ATP EC20, 100% at ATP max; activation, % at 3 µM;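 active means activation above the run cutoff, the mean activation of all test compounds plus 3 SD, cut at about 40% in these data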;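 further: peak over basal fluorescence ratio in a 140 s read after ATP addition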
M1 ag = activates human CHRM1 receptor; P11229; CHO-K1 hM1, Fluo-8 calcium fluorescence, agonist mode; 0% DMSO, 100% acetylcholine EC100; activation, % at 3 µM; hit rate 0.33% among 360,000; AID 588814;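 active means activation above the run's mean compound activation plus 3 SD, cut at about 16% in these data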;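 further: peak over basal fluorescence ratio within a 140 s kinetic read after compound addition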
Target sequence (P11229 whole entry, looked up): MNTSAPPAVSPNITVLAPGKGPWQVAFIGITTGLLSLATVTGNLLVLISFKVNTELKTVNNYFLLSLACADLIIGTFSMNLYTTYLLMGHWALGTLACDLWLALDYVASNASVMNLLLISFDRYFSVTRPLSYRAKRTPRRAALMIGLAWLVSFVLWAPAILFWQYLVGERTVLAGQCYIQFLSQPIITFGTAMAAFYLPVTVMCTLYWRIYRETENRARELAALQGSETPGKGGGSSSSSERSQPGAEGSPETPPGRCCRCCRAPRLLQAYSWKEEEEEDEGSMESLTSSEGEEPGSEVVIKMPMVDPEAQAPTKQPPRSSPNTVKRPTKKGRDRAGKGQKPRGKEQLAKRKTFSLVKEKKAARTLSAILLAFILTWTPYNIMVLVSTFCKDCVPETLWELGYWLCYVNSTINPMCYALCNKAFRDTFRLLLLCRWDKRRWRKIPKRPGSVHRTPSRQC
CHRM1 antagonist = human CHRM1 antagonism | P11229 | AID 588852 | inhibition, % at 3 µM | CHO-K1 hM1, Fluo-8 calcium fluorescence, ACh EC80 antagonist | hit rate 1.3% among 360,000;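 active means percent inhibition above its own plate's cutoff, namely the mean of that plate's compound wells plus 3 SD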;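 further: peak over basal fluorescence ratio during 140 s after agonist addition; 0% = ACh EC80 plus DMSO and 100% = DMSO alone without agonist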
CHO-K1 Ca antag = counter-screen for M1 antagonists: effect in parental CHO-K1 cells; ATP-induced calcium, Fluo-8 fluorescence; inhibition, % at 3 µM; hit rate 0.6% among 360,000; AID 602250;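 active means inhibition above a per-plate cutoff, the plate's mean sample inhibition plus 3 SD, cut at about 24% in these data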;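 further: 0% = DMSO plus EC80 ATP and 100% = DMSO alone without ATP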
M1 PAM = positive allosteric modulators of human M1 muscarinic receptor | P11229 | CHO-K1 hM1, Fluo-8 calcium fluorescence, ACh EC20; 0% = ACh EC20, 100% = maximal ACh | activation, % at 3 µM | hit rate 0.088% among 360,000 | AID 588819; in the data active means activation above about 19%, passing the limit was not always enough
Numbers without * were called inactive.

SMILES	M1 ag parental	M1 PAM parental	M1 ag	CHRM1 antagonist	CHO-K1 Ca antag	M1 PAM
Nc1ccc(S(=O)(=O)c2ccc(N)cc2)cc1	2	-9	-2	-35	26*	5
O=C(N/N=C/c1ccc(O)cc1O)c1ccc(CN2C(=O)c3cccc4cccc2c34)cc1	0	4	16*	2	10	-4
COc1ccccc1Nc1nc2cc(C)ccc2cc1C#N	16*	14	-7	-1	10	15
COc1ccc(N/C(N)=N/c2nc(C)cc(C)n2)cc1	7	-5	-6	21	19	-14
O=C(OCc1ccccc1)/C(=C/c1ccccc1Cl)NC(=O)c1ccco1	2	4	-4	-3	-7	-1
CCCn1c(SCC(=O)N2N=C3/C(=C/c4ccc(OC)cc4)CCCC3C2c2ccc(OC)cc2)n[nH]c1=O (stereo unspecified)	24*	16	9	21	10	-1
c1ccc(-c2nc3ccccc3[nH]2)nc1	0	8	-2	3	-5	-6
Cc1nn(CC(=O)N(C)C2CCS(=O)(=O)C2)c(C)c1S(=O)(=O)N(C)C (stereo unspecified)	0	12	-1	-1	-8	5
Cc1cccc2c(=O)c(C(=O)NCCc3ccccc3)c[nH]c12	2	-9	-2	30*	23	-13
CC(=O)c1c(C)[nH]c(C(=O)CSc2ccc(F)cc2)c1C	15*	-12	5	33*	11	-19
COc1ccc(N2C[C@H](CSC)[C@@H](CC(=O)Nc3ccccc3)C2=O)cc1	2	18	-1	-22	-9	12
CCN1C(=O)CSc2ccc(C(=O)NCCCN3CCOCC3)cc21	0	8	-14	-6	-13	5
CN(C(=O)CSc1nc2ccccc2c(=O)n1C)C1CCS(=O)(=O)C1 (stereo unspecified)	0	11	6	-14	-10	7
COc1ccccc1CN1CCN(Cc2nc(Cc3ccccc3)no2)CC1	0	3	-14	-3	1	-7
COc1ccc(OC)c(NC(=O)C2C3C=CC(C3)C2C(=O)NCc2cccnc2)c1 (stereo unspecified)	0	18	-6	4	-8	-6
CCCCCCCCCCOC(=O)Cn1c(COc2ccccc2OC)[n+](C)c2ccccc21	17*	0	21*	69*	29*	-29
CC(=O)Nc1ccc(CN2CCCC(C(=O)c3cccc(C(F)(F)F)c3)C2)cc1 (stereo unspecified)	3	20	-9	64*	-3	-26
COc1cc(NC(=O)c2ccno2)cc(C(=O)Nc2cccc(C(F)(F)F)c2)c1	17*	-14	9	31*	12	-21
O=C(CNc1ccc(C(F)(F)F)cc1)Nc1cccc(S(=O)(=O)N2CCCCC2)c1	7	9	0	24*	6	-11
O=C(Nc1ccc(Cl)c(Cl)c1)c1ccc(Cl)c(Cl)c1	8	-22	-4	37*	16	-24
Cc1cc(C)cc(NC(=O)Nc2ccc(-n3ccc(C(F)(F)F)n3)cc2)c1	3	-13	-1	18	14	-9
COC(=O)CN1CCN(C(c2ccccc2)c2ccccc2)CC1	0	5	-1	14	1	-11
NS(=O)(=O)c1ccc(NC(=S)Nc2ccc(C(=O)N3CCCCC3)cc2)cc1	16*	17	-3	10	10	-7
COc1ccc(Cl)cc1NC(=O)CN1CCN(Cc2ccccc2)CC1	3	11	-5	-3	-4	5
Cn1c(CC(=O)NN)c(Sc2ccccc2)c2ccccc21	1	17	-5	-17	-19	7
SMILES	M1 ag parental	M1 PAM parental	M1 ag	CHRM1 antagonist	CHO-K1 Ca antag	M1 PAM
Cc1ccc(NC(=O)c2cc(S(=O)(=O)N3CCOCC3)c(Br)s2)cc1	3	-6	-7	3	3	1
COc1ccc(CN2CCN(Cc3cccc(Oc4ccccc4)c3)CC2)c(OC)c1OC	10	-6	-5	44*	9	-26
NCCCCCc1nnc(SCc2ccc(Cl)cc2Cl)o1	1	13	-5	33*	16	-14
Cc1nc2ccc(NC(=S)NC3CC3)cc2nc1C	0	-15	-5	9	27*	-5
CSCC[C@H](NC(=O)N1C[C@H]2C[C@@H](C1)c1cccc(=O)n1C2)C(=O)Nc1ccc(NC(C)=O)cc1	1	19	-4	-15	-10	8
Cc1cc(NC(=S)NC(=O)C2CC2)ccc1Br	0	7	-6	16	-7	-12
O=C(CSc1nnc(Cc2ccccc2)o1)Nc1ccc(N2CCOCC2)cc1	0	-23	-1	-4	-5	2
O=C(O)c1ccc(N(c2ccccc2)c2ccccc2)cc1	1	23	-5	-13	-7	6
c1ccc(-c2csc3ncnc(NCCCN4CCOCC4)c23)cc1	3	2	-4	-4	-3	5
Cc1ccc(S(=O)(=O)Nc2ccccc2C(=O)Nc2nc(-c3ccc(F)cc3)cs2)cc1	16*	5	-1	35	26*	-17
CCOC(=O)C1CCCN(c2cc(C)nc3cc(-c4ccc(F)cc4)nn23)C1 (stereo unspecified)	0	22	46*	24	-22	-26
Cc1ccc(COc2ccsc2C(=O)O)cc1	15*	18	-7	-9	0	13
Cc1noc(C(=O)Nc2ccc(F)c(Cl)c2)c1Cl	3	1	-7	83*	-20	-30
CCN(CC)CCC(O)(c1ccccc1)C1CCCCC1 (stereo unspecified)	0	1	-10	100*	-4	-30
COc1cccc(CNCCc2c[nH]c3ccccc23)c1OCc1ccccc1	21*	5	6	19	12	-6
COc1cccc(OCc2cc(C(=O)N3CCC(c4ccncc4)CC3)no2)c1	12	-11	0	23	19	-10
Cc1ccc(NC(=O)CN2CCN(C(=O)C3CC3)CC2)c(F)c1	1	4	4	-5	-14	17
C/C(=N\n1c(C)nc2ccccc2c1=O)c1ccc(C)o1	0	-1	-1	-10	-6	28*
CN1CCCC(OC(=O)c2ccc(Cl)cc2)C1 (stereo unspecified)	1	20	-8	-25	-7	9
